# Measurements taken from PubChem BioAssay (Tox21).
# Values joined by “and” are separate entries in the source; they are usually repeats but may differ in a detail not shown here. Equal values may be shown once. Results filed as inconclusive are left out. Entries that show only a call come without a potency. Some structures have more than one record in an assay (separate samples or runs), and their calls can disagree. Active and inactive are the calls of the source. Calls come from the whole dose curve; as a rule, active = well fitted curve in the direction sought with a large enough effect in the repeat runs; inconclusive = weak or mixed curves; inactive = no such curve, though single readings can be large; an effect the other way counts as inactive or inconclusive.
# Test: qHTS assay for identifying genotoxic compounds that show differential cytotoxicity against isogenic chicken DT40 cell lines with known DNA damage response pathways - wild type cell line (AID 743012)
# Conditions: DT40 wild type chicken cells viability, CellTiter-Glo, 40 h; series mostly up to 68.4 µM; activity change, negative = cytotoxicity: at the top concentration
# Outline: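 Using parental DT40 (300 cells/well), compounds delivered in DMSO incubate 40 h at 37 C/5% CO2. CellTiter-Glo reagent then stands 30 min at room temperature, and luminescence gives cell viability.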
# Note: nearly all actives have a fitted effect of over 60% in size.
# Potency is the fitted concentration of half-maximal effect.
SMILES,Potency,"activity change, negative = cytotoxicity"
O=[N+]([O-])c1cc([As](=O)(O)O)ccc1O,inactive,–
COS(=O)(=O)OC,–,14.4% (inactive)
CCOP(=S)(OCC)Oc1cc(C)nc(C(C)C)n1,–,0.013% (inactive)
C[C@H]1C(=O)O[C@@H]2CCN3CC=C(COC(=O)[C@](C)(O)[C@]1(C)O)[C@H]23,inactive,–
Nc1ncc([N+](=O)[O-])s1,–,-4.19% (inactive)
C=CCN=C=S,inactive,–
CC(=O)C1CCOC1=O (stereo unspecified),–,-5.33% [at 95 µM] (inactive)
COc1cc(-c2ccc(N)c(OC)c2)ccc1N,68.6 µM (active) and 16.4 µM (active),–
Cc1cccc(N)c1,inactive,–
O=C(O)COc1ccccc1,inactive,–
O=[N+]([O-])c1ccc(Cl)cc1,inactive,–
Cc1cccc(C)c1NC(=O)CN1CCCC1=O,inactive,–
NNc1ccccc1,inactive,–
O=C(O)C(Br)Br,inactive,–
Nc1nc(N)nc(NC2CC2)n1,inactive,–
C=CC#N,inactive,–
CN(C)C(=O)Cl,inactive,–
Cc1cccc(C)c1N,–,-11.4% (inactive)
CC[N+](=O)[O-],inactive,–
N#CN=C(N)N,inactive,–
Nc1ccc([As](=O)(O)O)cc1,inactive,–
Sc1ccccc1,–,-3.76% (inactive)
Nc1cc(Cl)cc(Cl)c1,inactive,–
Cc1ccc(N=C=O)cc1N=C=O,inactive,–
OCCCCO,inactive,–
Nc1ccc(N)cc1,54.7 µM (active),–
CCOc1ccc(N)cc1,inactive,–
C=C(C)C(=O)OCC(CC)CCCC (stereo unspecified),inactive,–

# Test: qHTS assay for identifying genotoxic compounds that show differential cytotoxicity against isogenic chicken DT40 cell lines with known DNA damage response pathways - Rad54/Ku70 mutant cell line (AID 743015)
# Conditions: DT40 Rad54/Ku70 mutant viability, CellTiter-Glo, 40 h; series mostly up to 66.8 µM; activity change, negative = cytotoxicity: at the top concentration
SMILES,Potency,"activity change, negative = cytotoxicity"
O=[N+]([O-])c1cc([As](=O)(O)O)ccc1O,inactive,–
COS(=O)(=O)OC,inactive,–
CCOP(=S)(OCC)Oc1cc(C)nc(C(C)C)n1,inactive and 30.6 µM (active),–
C[C@H]1C(=O)O[C@@H]2CCN3CC=C(COC(=O)[C@](C)(O)[C@]1(C)O)[C@H]23,inactive and 38.6 µM (active),–
Nc1ncc([N+](=O)[O-])s1,inactive,–
C=CCN=C=S,inactive,–
CC(=O)C1CCOC1=O (stereo unspecified),–,-5.1% [at 95.1 µM] (inactive)
Cc1cccc(N)c1,inactive,–
O=C(O)COc1ccccc1,inactive,–
O=[N+]([O-])c1ccc(Cl)cc1,inactive,–
Cc1cccc(C)c1NC(=O)CN1CCCC1=O,inactive,–
NNc1ccccc1,inactive and 48 µM (active),–
O=C(O)C(Br)Br,inactive,–
Nc1nc(N)nc(NC2CC2)n1,inactive and 61.1 µM (active),–
C=CC#N,inactive,–
CN(C)C(=O)Cl,inactive,–
Cc1cccc(C)c1N,inactive,–
CC[N+](=O)[O-],inactive,–
N#CN=C(N)N,inactive,–
CNC(=O)Oc1cccc2ccccc12,inactive,–
Nc1ccc([As](=O)(O)O)cc1,inactive and 13.3 µM (active),–
Sc1ccccc1,inactive,–
Nc1cc(Cl)cc(Cl)c1,inactive,–
Cc1ccc(N=C=O)cc1N=C=O,62.7 µM (active) and inactive,–
OCCCCO,inactive,–
Nc1ccc(N)cc1,26.6 µM (active) and 21.8 µM (active),–
CCOc1ccc(N)cc1,61.3 µM (active) and inactive,–
C=C(C)C(=O)OCC(CC)CCCC (stereo unspecified),inactive,–
